Hit rate of the full screen: of about 220,000 compounds, about 770 (0.35%) were called active. The sample holds actives, similar compounds and a random draw of the others, so the mix is not that of the screen. Cut-off read from the data, not from the text of the source: active = activation above about 11%; inactive = the rest. Where a SMILES comes first, the peptide text is derived from it. [ ]: non-standard residue; d: D form. ξ: configuration not given here. ξM = CSCCC(N)C(=O)O

The target in this test is Sphingosine 1-phosphate receptor 4 (Homo sapiens) (UniProt O95977). As to the kind of experiment: S1P4 receptor agonists, primary screen, cell-based (AID 1509).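 Note: 0% = DMSO vehicle and 100% = reference agonist.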 The settings on record: S1P4-expressing cell line, agonist reporter assay; at 4.98 µM; hits give high values.
Sequence of Sphingosine 1-phosphate receptor 4 (Homo sapiens) (O95977 whole entry, looked up): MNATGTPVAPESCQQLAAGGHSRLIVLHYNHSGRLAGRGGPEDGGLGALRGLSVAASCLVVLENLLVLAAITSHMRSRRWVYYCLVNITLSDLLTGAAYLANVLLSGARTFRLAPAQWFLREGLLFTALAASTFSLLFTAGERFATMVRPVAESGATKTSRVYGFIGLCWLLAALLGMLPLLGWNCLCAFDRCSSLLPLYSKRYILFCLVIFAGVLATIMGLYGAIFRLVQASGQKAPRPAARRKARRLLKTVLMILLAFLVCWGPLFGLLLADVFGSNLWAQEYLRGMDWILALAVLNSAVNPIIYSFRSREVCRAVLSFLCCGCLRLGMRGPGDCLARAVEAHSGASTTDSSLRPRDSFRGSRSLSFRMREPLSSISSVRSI
For the compound `CC1CCCC(NC(=O)c2cccc(N3CCCC3=O)c2)C1C` (configuration not stated), the activation was -1.52% (inactive).

`Cc1nn(-c2ccccc2)c(Cl)c1/C=C/C(=O)c1ccc(O)cc1`: the activation was 4.66% (inactive).

Take `CCn1nnnc1SCC(=O)c1ccc(C)cc1C`: the activation was -0.47% (inactive).

Turning to `CC(=O)c1cc(C#N)c(N2CC(C)OC(C)C2)nc1C` (configuration not stated), the activation is 2.12% (inactive).

With `O=C(O)C1C2CC2CN1C(=O)c1ccc(Cl)cc1Cl` (configuration not stated), the activation is 0.08% (inactive).

For `Cc1nn(CC(=O)Nc2ccc(N(C)C)cc2)c(C)c1[N+](=O)[O-]`, the activation was -0.79% (inactive).

Regarding `CCn1c(N)c(Br)c(=O)[nH]c1=O`, the activation is 0.16% (inactive).

As to `Cc1cc(C)cc(NC(=O)Cn2cnc3c(nnn3Cc3ccc(F)cc3)c2=O)c1`, the activation is -0.07% (inactive).

Take `CC(=O)Nc1ccccc1NC(=O)c1cc(C)cc(C)c1`: the activation was 52.2% (active).

`CCN(CC)CCCSc1nc2ccccc2s1`: the activation is -1.06% (inactive).

Take `COC(=O)[C@H](CCSC)NC(=O)Nc1ccc(OC)cc1`: the activation was 0.47% (inactive).

With `O=C(COC(=O)Cc1ccc(F)cc1)Nc1cc(S(=O)(=O)N2CCOCC2)ccc1N1CCCC1`, the activation was 17.3% (active).

Consider `Cc1cc(C(=O)COC(=O)C2CC2)c(C)n1-c1ccc(F)cc1`, for which the activation was 1.5% (inactive).

Consider `Cc1cc(C)cc(Oc2nc3c(C)cccn3c(=O)c2/C=C(\C#N)C(=O)NC2CCS(=O)(=O)C2)c1` (configuration not stated), for which the activation is 2.53% (inactive).

Take `Cc1csc(NC(=O)CSc2ccc(-c3ccc(F)cc3)nn2)n1`: the activation was 0.5% (inactive).

As for `Cc1cc(CNC(=O)c2cccc([N+](=O)[O-])c2)c2ccccc2n1`, the activation was 1.06% (inactive).

As to `Cc1c(NC(=O)Nc2ccccc2)cccc1[N+](=O)[O-]`, the activation was 1.03% (inactive).

With `O=C(CCn1c(SCC(=O)c2ccccc2)nc2ccccc2c1=O)NCc1ccc(F)cc1`, the activation is 0.31% (inactive).

As to `COC(=O)c1cc(C(=O)N(Cc2ccccc2)c2ccccn2)cc([N+](=O)[O-])c1`, the activation was 1.87% (inactive).

For `CC1(C)CC(=O)c2c(n(S(=O)(=O)c3ccccc3)c3ccc(NS(=O)(=O)c4ccccc4)cc23)C1`, the activation is -0.65% (inactive).

With `CC(=O)OC(C(=O)NC1CCCCC1)c1ccccc1` (configuration not stated), the activation is 0.59% (inactive).

Regarding `CC(C)(C)c1ccc(/C=C2\Oc3c(ccc(O)c3CN3CCN(CCO)CC3)C2=O)cc1`, the activation was 0.44% (inactive).

Turning to `Cc1ccc2c(c1)c1ncn(Cc3ccc(F)cc3)c(=O)c1n2C`, the activation was 0.67% (inactive).

As to `CCCCOc1ccc(-c2nnc(-c3ccco3)o2)cc1`, the activation is 0.55% (inactive).

With `CCCc1nc(SCC(=O)Nc2ccccc2OC)c2c(=O)n(C)c(=O)n(C)c2n1`, the activation was -0.79% (inactive).

`CNC(=O)c1[nH]cnc1C(=O)N[C@@H](CC(C)C)C(=O)OC(C)(C)C`: the activation was 2.22% (inactive).

`CC(C)C(c1nnnn1C(C)(C)C)N1CCN(Cc2cccnc2)CC1` (configuration not stated): the activation is 12.3% (active).

For `Cc1cc2c(C)nc(N/N=C/c3ccccc3)nc2o1`, the activation is -1.39% (inactive).

For the compound `O=C(CSc1nncn1-c1cccnc1)N1CCOCC1`, the activation was 44.7% (active).

Take `N#C/C=C(/c1ccc(F)cc1)N1CCOCC1`: the activation was -1.05% (inactive).

`CCOc1ccc(N2CC(C(=O)N/N=C/c3sccc3C)CC2=O)cc1` (configuration not stated): the activation is -0.25% (inactive).

With `O=C1C=C(c2ccc(Cl)cc2)C(=O)N1Nc1ccccc1`, the activation was -3.55% (inactive).

On to `Cc1cc(C)c(C#N)c(SCc2ccccc2C(=O)O)n1`, for which the activation was 0.52% (inactive).

`O=C(NCc1ccccc1)C1CCCN(c2nc3ccsc3c(=O)s2)C1` (configuration not stated): the activation was 2.93% (inactive).

On to `CN(C)S(=O)(=O)c1cc(NC(=O)CN2C(=O)NC3(CCCc4ccccc43)C2=O)ccc1Cl` (configuration not stated), for which the activation was 0.63% (inactive).

Turning to `O=C(O)/C=C/C(=O)NNc1ccc([N+](=O)[O-])cc1`, the activation was -0.64% (inactive).

With `O=C(CN1C(=O)NC(Cc2ccccc2)(Cc2ccccc2)C1=O)NCC1CCCCC1`, the activation was -1.64% (inactive).

On to `Cc1ccc(N/C(N)=N/c2nc(C(F)(F)F)cc(C(F)(F)F)n2)cc1`, for which the activation was 2.06% (inactive).

Take `COc1ccc(C(=O)NN2C(=O)C3C(c4ccccc4)C=CC(c4ccccc4)C3C2=O)cc1` (configuration not stated): the activation was -0.98% (inactive).

For the compound `CCn1c(CNC(=O)c2ccc(OC)c(OC)c2)nnc1SCC(=O)Nc1ccccc1`, the activation is 21.5% (active).

Take `CC1=CC=CC2=N/C(=N\S(=O)(=O)c3ccc(F)cc3F)c3ccccc3CN12`: the activation is 1.89% (inactive).

Take `COc1ccc(CCNC(=O)COC(=O)Cc2cc(OC)c(OC)c(OC)c2)cc1`: the activation is -1.28% (inactive).

Turning to `CCOc1ccc(-c2nnc(-c3ccco3)o2)cc1`, the activation was 13.2% (active).

Turning to `CCOc1ccc(N2C(=O)CC(N(CCc3ccc(OC)c(OC)c3)C(=S)Nc3ccccc3)C2=O)cc1` (configuration not stated), the activation was 1.87% (inactive).

As for `COc1ccc(C2CC(c3cccs3)=NN2C(=O)CSc2nncs2)cc1OC` (configuration not stated), the activation was 0.18% (inactive).

As for `CC(=O)Nc1ccc(Nc2c([N+](=O)[O-])cc(S(C)(=O)=O)cc2[N+](=O)[O-])cc1`, the activation was -0.76% (inactive).

Consider `COc1ccc(C(=O)N2CCc3cc(OC)c(OC)cc3C2c2cccc([N+](=O)[O-])c2)cc1` (configuration not stated), for which the activation was 0.65% (inactive).

Take `C=CCOc1c(CNn2cn[nH]c2=S)cccc1OC`: the activation is 0.93% (inactive).

As to `CCc1ccc(/C=N/NC(=O)c2ccc(OC3CCCC3)cc2)s1`, the activation is 0.66% (inactive).

Regarding `O=C1CCCc2nn(-c3ccccc3)nc21`, the activation is -2.78% (inactive).

On to `Brc1ccc(-c2n(-c3ccccn3)c3ccccc3[n+]2-c2ccccn2)cc1`, for which the activation is -0.47% (inactive).

For `Cn1nnnc1SCC(=O)NNC(=O)c1ccc(Br)cc1`, the activation is 0.67% (inactive).

Consider `COc1cccc2c1CCC(NC(C)=O)C2=O` (configuration not stated), for which the activation is 1.12% (inactive).

Consider `COC(=O)CNC(=O)C(CCSC)NC(C)=O` (configuration not stated) (Ac-[ξM]-Gly-OMe), for which the activation was 29.1% (active).

On to `Cc1ccc(NC(=O)CC2C(=O)N(Cc3ccccc3)C(=S)N2NC(=O)c2cccc(F)c2)c(C)c1` (configuration not stated), for which the activation is 2.02% (inactive).

Regarding `Cc1ccc(/C=N/NC(=O)Cn2ccc(C(F)(F)F)n2)o1`, the activation was 1.08% (inactive).

Turning to `COc1ccc(NC(=O)C(=O)NCC(=O)Nc2cccc(C(F)(F)F)c2)cc1`, the activation was 0.93% (inactive).

`O=C(COC(=O)c1ccccc1F)Nc1cc(S(=O)(=O)N2CCOCC2)ccc1N1CCCC1`: the activation was -0.01% (inactive).

Take `Cc1noc(C)c1COC(=O)Cn1c(C)nc2ccccc21`: the activation is -0.11% (inactive).

For `O=C(Cn1nnc2ccccc2c1=O)NCc1ccc(Cl)cc1`, the activation is -1.75% (inactive).

Consider `O=C(Nc1nnc(SCc2c(Cl)cccc2Cl)s1)c1cccc([N+](=O)[O-])c1`, for which the activation was 1.12% (inactive).

`Cc1cc(C(=O)NNC(=O)CCC2CCCCC2)c(C)o1`: the activation is 0.49% (inactive).

Turning to `Cc1ccc(NC(=O)N2CCSc3ccccc32)cc1`, the activation was 0.59% (inactive).

`O=C(COC(=O)c1cc([N+](=O)[O-])ccc1NCc1ccccc1)NC1CCCCC1`: the activation was 15.3% (active).

Regarding `O=C(CSc1nnc(Nc2ccccc2)s1)Nc1cccnc1Cl`, the activation is 62.7% (active).

Take `COc1ccc(-c2cn3ccc(C)cc3n2)cc1`: the activation is 0.65% (inactive).

As to `CCc1ccc(-n2c(=S)sc3c(=O)n(-c4ccccc4OC)c(=S)[nH]c32)cc1`, the activation is 1.93% (inactive).

With `CC(=O)c1cccc(NC(=O)Nc2ccc(C)cc2)c1`, the activation is -3.97% (inactive).

In the case of `Cc1ccc(CC(=O)Nc2cccc(C#N)c2)cc1`, the activation is 1.55% (inactive).

On to `CCOc1ncccc1C(=O)N(CC)CC(=O)Nc1ccc(NC(C)=O)cc1`, for which the activation is 0.47% (inactive).

Regarding `O=S(=O)(NCCc1ccncc1)c1ccccc1`, the activation is -2.17% (inactive).

As for `O=C(CSc1nnc(Cc2ccccc2)n1-c1ccccc1)N1CCOCC1`, the activation is -2.13% (inactive).

For the compound `O=[N+]([O-])c1cccc(Nc2c3ccccc3nc3ccccc23)c1`, the activation is 13.1% (active).

For the compound `CC(=O)NC(=S)Nc1ccc(NC(=O)c2cccnc2)cc1`, the activation is -0.19% (inactive).

As for `CC(Oc1ccc(Br)cc1Br)C(=O)NC1CCCC1` (configuration not stated), the activation is 14.4% (active).

`Cc1cc(NC(=O)CSc2nnc(Nc3ccccc3F)s2)no1`: the activation is 0.31% (inactive).

As to `CCC(C)NC(=O)N[C@@H](CCSC)C(=O)O` (some centres not stated), the activation is 1.44% (inactive).

`CCOC(=O)NNC(=O)c1ccc(Cl)cc1`: the activation is -0.78% (inactive).

For `Cc1cc(C)cc(NC(=O)CSc2ccccc2)c1`, the activation is -1.04% (inactive).

Regarding `COc1ccccc1CNC(=O)CNC(=O)c1cn(-c2ccccc2OC)c(=O)c2ccccc12`, the activation was 16.9% (active).

Turning to `O=S(=O)(Nc1ccc(Cl)cn1)c1cnc(Cl)c(Br)c1`, the activation was 0.57% (inactive).

Turning to `FC(F)(F)c1ccnc(Oc2ccc(C3=NCCS3)cc2)c1`, the activation is -0.27% (inactive).

Consider `NC(=O)c1ccccc1N=Cc1ccc2ccccc2c1`, for which the activation is 0.55% (inactive).

In the case of `N#Cc1c(NC(=O)C2CC(Cl)=CCC2C(=O)O)sc2c1CCCCC2` (configuration not stated), the activation is 0.41% (inactive).

Regarding `CCCNC(=O)c1ccccc1NC(=O)CSCc1ccc(OC)cc1`, the activation was 1.75% (inactive).

In the case of `CNC(=O)c1[nH]cnc1C(=O)N[C@@H](CC(C)C)C(=O)OCc1ccccc1`, the activation was 30.9% (active).

As to `COc1ccc(CN2CN(C3CCCC3)CSC2=S)cc1`, the activation is -0.49% (inactive).

As for `O=[N+]([O-])c1ccc2[nH]c3c(c2c1)CCCC3O` (configuration not stated), the activation was 0.79% (inactive).

Consider `CC(=O)c1c(N2CCN(c3ccc(F)cc3)CC2)nc(=S)n(-c2ccccc2)c1C`, for which the activation was 0.51% (inactive).

For `CCOC(=O)/C=c1\s/c(=C\c2ccc(C#N)cc2)c(=O)n1CC(=O)Nc1cccc(C)c1C`, the activation is -0.03% (inactive).

`O=C(CSc1ccc(-c2ccc(F)cc2)nn1)Nc1ccc2c(c1)OCCO2`: the activation is 57.3% (active).

Take `COc1ccccc1C(c1nnnn1C(C)(C)C)N1CCN(Cc2ccccc2)CC1` (configuration not stated): the activation is -1.97% (inactive).

Values taken from PubChem BioAssay AID1509 (The Scripps Research Institute Molecular Screening Center, 2009).
